Hits are enriched below; roughly 5.2% of the tested compounds scored in any of these assays.
PLK1 PBD block: qHTS for Inhibitors of PLK1-PDB (polo-like kinase 1 - polo-box domain): Primary Screen; Serine/threonine-protein kinase PLK1 (Homo sapiens), P53350; Plk1 PBD binding of FITC phosphopeptide, fluorescence polarization; Potency, µM, for the others: max response, negative = inhibition, hits mostly inhibitors; actives 2.8% (n = 360,000); further: series mostly up to about 57 µM; nearly all actives have a fitted effect of over 65% in size
TrxR1 substrate: qHTS Assay for Substrates of Mammalian Selenoprotein Thioredoxin Reductase 1 (TrxR1): qHTS; Thioredoxin reductase 1, cytoplasmic (Rattus norvegicus), O89049; purified TrxR1 substrate turnover, NADPH consumption readout; Potency, µM (doses to about 114 µM), for inactives: at the highest dose activity change, negative = substrate turnover; actives 0.01% (n = 390,000); further: nearly all actives have a fitted effect of over 50% in size
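Rat TrxR1, dispensed at 90 nM, was prereduced with 400 uM NADPH (final) for 5 min at ~22 deg C, then incubated with compound 15 min before 400 uM selenite. A first-read NADPH fluorescence drop versus no-compound background flagged substrates.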
VDR inhibitor: Inhibitors of the vitamin D receptor (VDR): qHTS | VDR-SRC2-3 peptide fluorescence polarization, 2 h | Potency, µM, without a hit: max response, negative = inhibition, actives largely listed as inhibitors | Vitamin D3 receptor (Homo sapiens), P11473 | actives 0.93% (n = 400,000)
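After 23 nl compound addition and a short centrifugation, plates sat for 2 hours at ambient temperature; polarization of fluorescence then indicated loss of VDR binding to peptide SRC2-3.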
TrxR1 inh: qHTS Assay for Inhibitors of Mammalian Selenoprotein Thioredoxin Reductase 1 (TrxR1): qHTS | Thioredoxin reductase 1, cytoplasmic (Rattus norvegicus), O89049 | actives 1% (n = 390,000) | Potency, µM (titrated, usually from 114 µM), without a hit: top-dose activity change, negative = inhibition, actives largely listed as inhibitors | recombinant rTrxR1, NADPH fluorescence consumption, selenite substrate; further: nearly all actives have a fitted effect of over 65% in size
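Rat TrxR1 (90 nM in the dispensed reagent) was pre-reduced with 400 uM NADPH for 5 min at room temperature, then incubated with compound for 15 min. After 400 uM selenite was added, NADPH fluorescence (Ex 340/Em 450 nm) was followed for 8 min.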
Sfp inh: qHTS Assay for Inhibitors of Bacillus subtilis Sfp phosphopantetheinyl transferase (PPTase) | actives 3.5% (n = 310,000) | AID 1490, 2009 | 4'-phosphopantetheinyl transferase ffp (Bacillus subtilis), Q9F4F7 | Biochemical Sfp PPTase activity, qHTS | Potency, µM, for the others: largest response in the series, negative = inhibition, hits mostly inhibitors;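 further: the enzyme is Sfp with the accession as filed and its product quenches rhodamine fluorescence; 0% = enzyme reaction without inhibitor and -100% = no enzyme wells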
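Fluorescence-quenching assay: 15 nM Sfp-PPTase preincubated 15 min at room temperature with compound, then 5 uM rhodamine-CoA and 12.5 uM BHQ-2-labelled YbbR peptide added. Fluorescence (ex 525/em 598 nm) read at start and after 30 min; difference gives rate.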
IDH1 R132H inh: qHTS for Inhibitors of mutant isocitrate dehydrogenase 1 (IDH1): qHTS | Isocitrate dehydrogenase [NADP] cytoplasmic (Homo sapiens), O75874 | IDH1-R132H enzyme, NADPH consumption, diaphorase/resazurin fluorescence | Potency, µM (top dose mostly 76.6 µM), without a hit: top-dose activity change, negative = inhibition, most hits filed as inhibitors | actives 0.093% (n = 390,000) | AID 602179, 2012; further: nearly all actives have a fitted effect of over 65% in size
Target sequence (O75874 whole entry R132H, stated change not applied): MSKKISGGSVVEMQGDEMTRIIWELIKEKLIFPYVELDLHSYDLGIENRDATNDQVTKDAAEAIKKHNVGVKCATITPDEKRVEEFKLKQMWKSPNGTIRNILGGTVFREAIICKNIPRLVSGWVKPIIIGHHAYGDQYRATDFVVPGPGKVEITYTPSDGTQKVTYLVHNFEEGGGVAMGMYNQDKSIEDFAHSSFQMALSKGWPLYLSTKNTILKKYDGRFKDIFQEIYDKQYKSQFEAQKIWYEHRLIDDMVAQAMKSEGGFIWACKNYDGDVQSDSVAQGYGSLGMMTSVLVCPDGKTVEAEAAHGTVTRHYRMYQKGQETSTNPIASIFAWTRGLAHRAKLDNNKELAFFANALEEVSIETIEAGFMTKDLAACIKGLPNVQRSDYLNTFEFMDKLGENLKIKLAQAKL
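IDH1-R132H (0.5 ug/mL) preincubated 30 min with compound, then NADPH (0.016 mM) and alpha-KG (2 mM) added; 80 min at RT, pH 7.5. Remaining NADPH coupled via diaphorase/resazurin to fluorescence (540/590 nm); concentration-response curves normalized to no-enzyme control.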
* hit, by the source's call; ? = inconclusive; . = no result shown; ! = not confirmed by another sample; [ ] = dose if it differs, or a comment. The call rests on the fitted dose curve; in most records, active means well fitted curve in the direction sought with a large enough effect; inconclusive means small, poorly fitted or top-dose-only effect, or another doubt; inactive means no such curve, though single readings can be large; an effect the other way counts as inactive or inconclusive. Unless noted, on the % scale 0 is the no-effect control and ±100 the full control effect; potency means the concentration at half of the fitted maximal effect.

SMILES | PLK1 PBD block | TrxR1 substrate | VDR inhibitor | TrxR1 inh | Sfp inh | IDH1 R132H inh
CCOc1ccc(N(CC(=O)NCc2cccnc2)S(=O)(=O)c2ccc(F)cc2)cc1 | 2% | 11% | -10% | 20% | 17% | 2%
O=C1CC(=O)N(CCNc2ncc(C(F)(F)F)cc2Cl)C(=O)N1 | 4% | -2% | -18% | -25%[57.1 µM] | 4% | -4%
Cc1ccc(-n2c(=O)c3c(cnn3C)n(Cc3ccccc3F)c2=O)cc1 | . | -2% | 3% | 8% | . | 0%
CSc1nsc(NN)n1 | -12% | . | . | . | . | 0%
Cc1ccc(C(=O)NCCc2nnc3ccc(SCC(=O)Nc4ccccc4F)nn23)cc1 | -12% | 4% | -22% | 12% | 1% | -3%
O=C(COc1ccccc1[N+](=O)[O-])c1ccccc1 | -13% | 6%[57.1 µM] | -14% | 15%[57.1 µM] | -23% | 0%
COC(=O)/C(=C/c1ccco1)NC(=O)c1ccco1 | 1% | -5% | 9% | -7% | 0% | -3%
Cc1nc2c(C(=O)NCc3ccc4c(c3)OCO4)c[nH]n2c(=O)c1Cl | ? | 15% | -28% | 14% | 45µM* | 25%
CCCCc1nc2c(c3c1C[C@H](C)OC3)CN(C(=O)Nc1ccc(OC)cc1)CC2 | . | . | . | . | 4% | .
O=C(CSc1nc2c([nH]c3ccccc32)c(=O)n1-c1cccc(Cl)c1)NCc1ccccc1 | . | 1%[57.1 µM] | -9% | 14%[57.1 µM] | . | -4%
COC(=O)CN1C(=O)[C@H]2[C@@H](c3ccc(C)o3)N3C(=O)CN(Cc4ccccc4)C(=O)[C@@]3(C)[C@H]2C1=O | -12% | 10%[57.1 µM] | -13% | ? | 45µM* | -9%
CC[C@@H](C)[C@H](NC(=O)OC(C)(C)C)c1nnc(S(=O)(=O)Cc2cc(C)ccc2C)o1 | 6µM* | -3% | 11µM* | 1.1µM* | ? | 11%
O=S(=O)(Nc1cc(S(=O)(=O)N2CCOCC2)ccc1O)c1ccc2c(c1)OCCCO2 | 4.7µM* | 2% | 25µM* | -3% | . | 1%
CCCn1nnnc1NCc1c(F)cccc1Cl | 8.4µM* | -1% | ? | 33% | 7% | -8%
COc1ccc(C2=Nn3c(nnc3-c3cc(OC)cc(OC)c3)SC2)cc1 | . | . | . | . | -24% | .
CCc1ccc(-c2csc3[n+]2CCN3C(C)=O)cc1 | ? | 3% | 25µM* | 36% | 40µM* | 0%
N#Cc1c(SCc2c(Cl)cccc2Cl)nc(N)[nH]c1=S | 30µM* | -6% | ? | ? | . | -3%
CC(C)C[C@@H]1Cc2[nH]c(=S)[nH]c(=O)c2[C@H](C)O1 | -6% | . | . | . | . | .
CC1(C(=O)NS(=O)(=O)C2CC2)CCN(C(=O)c2cccc(Cl)c2)C1 (configuration not stated) | 2% | . | . | . | . | .
CC(C)c1ccc(S(=O)(=O)N2CCN(CC(=O)Nc3ccc(Cl)cc3F)CC2)cc1 | 3% | 5% | 4% | 23% | . | 11%
O=c1oc2c(O)c(O)cc3c(=O)oc4c(O)c(O)cc1c4c23 | 8.4µM* | 4% | 40µM*! | 5% | ? | -6%
C/C=C1\COC(C(=O)NCc2cccc(OC)c2OC)(C(F)(F)F)C=C1C=C1CCCCC1 (configuration not stated) | -9% | -3% | -3% | 5µM* | 11% | 3%
CCc1ccc(NC(=O)C(=O)NNC(=O)c2ccc(OC)cc2)cc1 | -4% | -4% | 10% | 8% | 19% | -5%
COc1ccc(OCCN(C)Cc2c(O)ccc3ccccc23)cc1 | 8.4µM* | 4% | ? | ? | -8% | 13%
Cc1ccc(/C=N/NC(=O)c2cc(C3CC3)nc3ccccc23)o1 | -5% | 8%[57.1 µM] | 4% | 10%[57.1 µM] | 50µM* | -3%
SMILES | PLK1 PBD block | TrxR1 substrate | VDR inhibitor | TrxR1 inh | Sfp inh | IDH1 R132H inh
CN1N/C(=C\c2ccccc2)N=C2C(=O)N(C)C(=O)N=C21 | . | 10µM* | 50µM* | 14µM* | . | .
Cc1ccccc1-n1c(N)cc(=O)[nH]c1=S | -4% | 3% | -2% | -34% | 7% | 12%
O/C(=C\c1nc2ccccc2[nH]1)c1cccs1 | -18% | 4% | ? | 45µM* | -12% | -15%
N#CC(=C=[N-])c1nc2ccccc2nc1-[n+]1cccc(NC(=O)c2ccccc2)c1 | -2% | -5% | -13% | 6% | 8.9µM* | -2%
COc1ccc(C2=Nn3c(nnc3-c3ccc(OC)c(OC)c3)SC2)cc1OC | . | . | . | . | 11% | .
O=S(=O)(CCc1ccccc1)c1nnnn1-c1ccc(F)cc1Br | . | . | ? | . | 0% | .
CCOC(=O)CSC1=C(C#N)C(c2ccc(Cl)cc2)C(C(=O)OC)C(=O)N1 (configuration not stated) | 24µM* | 0% | -8% | 2% | ? | 1%
CCOc1cc(C2C(C#N)=C(N)Oc3n[nH]c(-c4ccncc4)c32)cc([N+](=O)[O-])c1O (configuration not stated) | ? | -4%[57.1 µM] | -2% | -9%[57.1 µM] | 79µM* | -1%
COc1ccccc1NS(=O)(=O)c1cc(NC(=O)C2CCC2)ccc1N1CCCCC1 | 6µM* | -9% | ? | -19% | 8.9µM* | 8%
Cn1cccc1C(=O)N1CCC2(CC1)CN(c1ccncc1)C2 | . | . | -4% | . | 7% | .
O=S(=O)(NCCO)c1ccc2c(c1)Cc1cc(S(=O)(=O)NCCO)ccc1-2 | 6% | 10%[57.1 µM] | -13% | 5%[57.1 µM] | 12% | -5%
O=C(O)c1ccc(N2C(=O)CC(N3C(=O)/C(=C/c4ccc(Cl)cc4)SC3=S)C2=O)cc1 (configuration not stated) | 27µM* | -10% | ? | -17% | ? | -2%
CN(C)c1ccc(-c2cc(Nc3ccc(F)cc3)ncn2)cc1 | . | . | 45µM* | . | ? | .
O=C(CCc1ccccc1)NC1CCS(=O)(=O)C1 (configuration not stated) | -19% | -6% | -3% | -3% | . | 1%
Cc1cc(Cl)ccc1NNC(N)=S | -21% | 4%[57.1 µM] | ? | -19%[57.1 µM] | 50µM* | 2%
COc1ccc(C(CCNCc2ccc(F)cc2)c2ccc(F)cc2)cc1 (configuration not stated) | -13% | -6% | -5% | -4% | 56µM* | 1%
